Hits are enriched below; roughly 7.4% of the tested compounds scored in any of these assays.
Rab9 prom act – activators of Rab9 promoter | Huh7 Rab9 promoter-luciferase reporter, luminescence, 24 h | Potency, µM (doses to about 9.22 µM), usual class: activators | 2.8% of 320,000 active | AID 485297; also: nearly all actives have a fitted effect of over 60% in size
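Luciferase signal after 10 min detection reagent at ambient indicates Rab9 promoter upregulation; stably transfected Huh7 cells were treated 24 h with compound in DMSO at 37 °C, 5% CO2.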
NPC1 prom act – activators of NPC1 promoter. Huh7 NPC1 promoter luciferase reporter, 24 h. Potency, µM (doses to about 9.22 µM), usual class: activators. 2.4% of 320,000 active. AID 485313; also: nearly all actives have a fitted effect of over 60% in size
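Luminescence from an NPC1 promoter-driven luciferase reporter in stably transfected Huh7 cells was measured after 24 h compound treatment at 37 °C, followed by 10 min ambient incubation with luciferase detection reagent.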
SMN2 splice enh – SMN2 splice variant enhancement. 2.8% of 210,000 active. HEK293 SMN2-luciferase splicing reporter, luminescence, 30-36 h. Potency, µM (top dose mostly 46.1 µM), most hits filed as activators; also: nearly all actives have a fitted effect of over 55% in size
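HEK293 cells carry an SMN2 minigene-luciferase reporter in which exon 7 inclusion puts luciferase in frame. Cells were seeded at 2000 cells/well, attached for 10-12 hours, then exposed to compounds for 30-36 hours at 37C before ONE-Glo luminescence.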
FLuc modulator – firefly luciferase modulation, counter-screen for miR-21 project | purified FLuc, Km substrates, luminescence inhibition | Potency, µM (series often up to 57.5 µM), most hits filed as inhibitors | 6.9% of 360,000 active; also: nearly all actives have a fitted effect of over 55% in size
Target sequence (P08659 whole entry, looked up): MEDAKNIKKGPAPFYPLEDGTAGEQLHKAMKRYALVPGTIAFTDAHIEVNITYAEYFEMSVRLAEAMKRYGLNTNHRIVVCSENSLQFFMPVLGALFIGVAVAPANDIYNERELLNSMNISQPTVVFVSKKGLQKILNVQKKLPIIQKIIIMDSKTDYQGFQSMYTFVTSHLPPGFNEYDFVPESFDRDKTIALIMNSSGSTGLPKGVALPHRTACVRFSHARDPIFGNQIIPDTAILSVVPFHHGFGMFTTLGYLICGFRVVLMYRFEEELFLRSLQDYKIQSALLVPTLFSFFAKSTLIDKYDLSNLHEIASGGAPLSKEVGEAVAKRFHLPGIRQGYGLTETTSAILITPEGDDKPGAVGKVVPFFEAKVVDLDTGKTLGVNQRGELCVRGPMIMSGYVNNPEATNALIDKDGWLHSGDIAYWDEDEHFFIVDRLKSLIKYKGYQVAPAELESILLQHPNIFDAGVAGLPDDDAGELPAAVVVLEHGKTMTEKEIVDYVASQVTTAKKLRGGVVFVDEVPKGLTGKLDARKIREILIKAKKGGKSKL
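Biochemical qHTS of compounds, final roughly 60 µM downward over six points, against 10 nM purified firefly luciferase using Km concentrations of substrates (10 uM D-luciferin, 10 uM ATP) in Tris acetate pH 7.5 buffer; luminescence output.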
ELG1 genotox – induces genotoxicity in HEK293T cells with luciferase-tagged ELG1; HEK293T ELG1-luciferase reporter, luminescence, 16 h; Potency, µM (highest dose often 46 µM), most hits filed as activators; 1.3% of 330,000 active; AID 504466; also: nearly all actives have a fitted effect of over 60% in size
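Screening used a luciferase reporter fused to human ELG1 in HEK293T cells. Luminescence was read on a CCD plate imager after 16 hr exposure and 30 min ONE-Glo incubation.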
A number is an active result; n = inactive; u = inconclusive; x = no result given; [ ] = remark or other dose. Calls follow the shape of the dose curve; as a rule, active = well fitted curve in the direction sought with a large enough effect; inconclusive = small, poorly fitted or top-dose-only effect, or another doubt; inactive = no such curve, though single readings can be large; an effect the other way counts as inactive or inconclusive.

SMILES	Rab9 prom act	NPC1 prom act	SMN2 splice enh	FLuc modulator	ELG1 genotox
CCCCOc1ccc(-c2ncc([N+](=O)[O-])cn2)cc1	3.16µM	3.98µM	x	u	u
Cc1ccccc1CC(=O)Nc1ccc2c(C)cc(=O)oc2c1	n	n	x	n	n
O=C(COC(=O)c1ccccc1Nc1ccccc1)c1ccccc1	n	n	n	13.5µM	n
COc1ccc(C2CC(=O)c3cnc(N4CCc5ccccc54)nc3C2)cc1OC (stereo not given)	n	n	x	n	n
C=CCOc1ccc(CNc2nccs2)cc1	n	n	u	13µM	n
CC1CCN(CC(=O)Nc2ccc3c(c2)OCO3)CC1	n	n	x	n	n
CCOC(=O)c1sc(N)c(C(=O)OC)c1C	n	n	x	15.1µM	n
CN(C)c1ccc(C=NCC2COc3ccccc3O2)cc1 (stereo not given)	n	n	x	12µM	n
Cc1ccc(Cl)cc1N1CCN(CCCNC(=O)c2ccc3nc(N4CCCCC4)sc3c2)CC1	x	x	n	u	x
Cc1ccc(CNC(=O)c2cccc(N3CCCS3(=O)=O)c2)cc1	x	x	x	n	x
O=C(CCNC(=O)N1CCn2c1nc1ccccc12)NCc1ccc(Cl)cc1	n	n	x	n	n
COc1ncccc1-c1nnn(-c2ccc(Cl)c(Cl)c2)n1	3.2µM	2.8µM	x	4.8µM	u
c1ccc(CN2CCN(c3nc4ccccc4s3)CC2)cc1	0.708µM	1.41µM	x	2.69µM	9.2µM
COc1ccc(NC(=O)COC(=O)CCCOc2ccc(Cl)cc2Cl)cc1	n	n	n	u	n
O=C(O/N=C1/CCSc2ccccc21)c1ccc(F)cc1	n	n	n	0.338µM	n
O=C(Nc1cccc(Oc2ccc3c(c2)C(=O)NC3=O)c1)c1cccs1	n	n	n	n	n
O=C(Nc1ccc(Oc2cccc3ccccc23)cc1)c1ccco1	n	n	n	24µM	u
Cc1cccc(NC(=O)c2ccc3c(c2)OCCO3)c1	0.631µM	0.891µM	x	0.757µM	u
Cc1sc2nc3c4ccccc4c(NCc4ccco4)nn3c(=O)c2c1C	2.8µM	u	10µM	7.6µM	7.1µM
CCCCOC(=O)c1ccc(Nc2ccc([N+](=O)[O-])cn2)cc1	n	n	n[1.84 µM]	n	n
COC(=O)c1ccc(C(NC(=O)OCc2ccccc2)/C(I)=C/[C@@H](C)C(=O)NCC2CC2)cc1 (stereo not given in full)	x	x	n	x	x
CCc1ccc(Nc2nnc(SCC(=O)c3c(N)n(C4CC4)c(=O)[nH]c3=O)s2)cc1	n	n	x	0.6µM	n
Cc1ccc(NC(=O)c2ocnc2C)cc1Cl	3.16µM	u	14.1µM	12µM	u
CC(Oc1ccccc1)C(=O)Nc1ccccc1C(=O)OCc1cc(=O)n2nc(C3CC3)sc2n1 (stereo not given)	x	x	x	n	x
CCOC(=O)N1CCN(c2nc(-c3ccc(Cl)cc3)cs2)CC1	n	n	n	16.9µM	u
SMILES	Rab9 prom act	NPC1 prom act	SMN2 splice enh	FLuc modulator	ELG1 genotox
CCOCC(=O)Nc1c(C(=O)Nc2ccc3c(c2)OCCO3)oc2ccccc12	0.71µM	1.4µM	2.8µM	n	u
CCc1cc2cc(C(=O)N3CCN(Cc4ccccc4)CC3)sc2s1	x	x	n	16.9µM	x
CN1CCc2nc(NC(=O)c3cccc(OC(F)F)c3)sc2C1	n	n	n	10.7µM	u
CCOC(=O)c1cccc(NC(=O)CCCn2nc(C)c3c(C)n(-c4ccccc4)nc3c2=O)c1	x	x	x	n	x
Cc1ccc(C(=O)c2cn(Cc3ccccc3C)c3nc(C)ccc3c2=O)cc1	x	x	n	n	x
COc1cccc(CNC(=O)N2CCc3c(sc4c3CCCC4)C2c2ccc(F)cc2)c1 (stereo not given)	x	x	x	n	x
Cc1c(C(=O)OCCN2CCCCC2)oc2ccccc12	n	n	n	19µM	n
COc1ccc(/C=C/C(=O)Nc2cc(C)nn2-c2nc3ccccc3[nH]2)cc1	u	4µM	11µM	1.7µM	n
COc1ccc(C(=O)Nc2nc(C)c(C)s2)cc1OC	u	u	u	13µM	u
CCc1ccccc1N1CC(c2nc3ccccc3n2CC(C)C)CC1=O (stereo not given)	x	x	n	n	x
CC1(C)O[C@H]2[C@@H](O1)[C@@H](On1nnc3ccc(Cl)cc31)O[C@@H]2[C@@H]1COC(C)(C)O1	x	x	n[9.22 µM]	x	x
COc1ccc(NC(=O)CSc2nc3ccc(OC)cc3[nH]2)cc1	n	n	x	u	n
CCc1nc2cccnc2n1-c1ccc(CC(=O)Nc2cccc(C)c2C)cc1	x	x	x	n	x
CCc1ccc2ncc3c(-c4ccc(F)cc4)nn(CC(=O)NCc4ccccc4)c3c2c1	x	x	x	n	x
Cc1cnc2c(c1)C(=O)c1ccccc1-2	n	n	x	n	n
C=CCn1c(CCCOc2ccc(Cl)cc2Cl)nnc1SCC(=O)Nc1nccs1	n	n	n	13.5µM	n
C[N+]1([C@H](CO)Cc2c[nH]c3ccccc23)Cc2ccccc2C1	x	x	n[9.22 µM]	x	x
O=c1c(-c2ccc(O)cc2)coc2cc(O)cc(O)c12	13µM	5.8µM	25µM	21µM	16µM
Cc1ccc(COc2cccc3cc(-c4noc(-c5ccc(C)cc5)n4)c(=O)oc23)cc1	x	x	n	n	x
Fc1ccccc1CSc1nnc(-c2cccnc2)o1	3.2µM	4µM	u	17µM	u
O=C(NC1CCCCCC1)C1c2ccccc2C(=O)N1Cc1ccccc1Cl (stereo not given)	x	x	n	n	x
CN(C)S(=O)(=O)c1ccc(C(=O)Nc2nc(-c3ccccc3)c(C(=O)c3ccccc3)s2)cc1	n	n	n	n	n
Fc1ccc(-n2nnc(-c3ccccc3Br)n2)cc1	n	n	x	n	n
CC1CCN(C(=O)c2c(NC(=O)c3ccccc3F)sc3c2CCC(C(C)(C)C)C3)CC1 (stereo not given)	x	x	n	n	x
CCc1ccccc1NC(=O)CSc1nc2ccccc2nc1Cc1cccc(OC)c1	x	x	x	n	x
SMILES	Rab9 prom act	NPC1 prom act	SMN2 splice enh	FLuc modulator	ELG1 genotox
O=C(Nc1ccc(F)cc1Cl)c1ccc2c(=O)n3c(nc2c1)CCC3	3.5µM	3.2µM	x	n	n
COc1ccc(/C=C2/C(=O)N(c3ccccc3)N=C2C)cc1OC	n	n	x	6µM	n
CCOc1ccccc1N1CC(c2nc3ccccc3n2CCCOc2ccc(OC)cc2)CC1=O (stereo not given)	x	x	u	13µM	x
CC(=O)OC1C[C@]2(C)C(C(C)=O)CCC2C2CCC3=CC(=O)CC[C@@]3(C)C12 (stereo not given in full)	x	x	n	x	x
COc1cccc(C(=O)NCC(c2ccc3c(c2)OCO3)N2CCN(C)CC2)c1 (stereo not given)	x	x	x	n	x
NS(=O)(=O)c1ccc(N=Nc2ccc(O)c3ncccc23)cc1	n	n	x	u	u
O=C(/C=C/c1ccco1)Nc1cc(Cl)ccc1C(=O)O	n	n	n	19µM	n
Cc1occc1C(=O)Nc1ccc2c(c1)OCO2	2.8µM	3.5µM	13µM	24µM	21µM
CCOc1ccc(NC(=O)c2cccc3c2C(=O)N(Cc2cccnc2)C3)cc1	n	n	n	8.5µM	u
COc1cccc(OCCOc2ccc(/C=C3/SC(=S)NC3=O)cc2)c1	n	n	x	u	n
O=C(Nc1ccc(N2CCN(c3ccc(C(F)(F)F)cn3)CC2)nc1)c1cccs1	n	n	x	n	u
CCOc1ccccc1NC(=O)CSc1nc2c(c(=O)[nH]1)CCC2	x	x	x	n	x
